Bioassay records from PubChem BioAssay.
697 NFkB inh: inhibitors of the PMA/ionomycin-induced NF-kB reporter in 697 B cells | 697 B-cell NF-kB luciferase reporter, 16 h | inhibition, % at 4 µM | actives 0.33% (n = 330,000) | AID 435022; in the data active = inhibition above about 35%
aSyn UTR inh: 5' untranslated region of α-synuclein, MLPCN primary screen. actives 0.82% (n = 300,000). inhibition, % (tested at 7.5 µM). alpha-synuclein 5'UTR reporter, inhibitor activity. AID 1813; in the data active = inhibition above about 60%;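 note: H4 neuroglioblastoma cells stably carrying SNCA 5'UTR luciferase fusion; 0% = DMSO wells and 100% = positive control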
CSC inhib: blocks cancer stem cells; actives 1.1% (n = 300,000); AID 2717; inhibition, % at 7.5 µM; cancer stem cell-like cells viability, luminescence; in the data active = inhibition above about 75%; tested in HMLE shEcad cells
Gli-Sufu block: antagonists of Gli-Sufu signaling; Sufu-KO-LIGHT fibroblasts, Gli luciferase reporter luminescence; inhibition, % at 5 µM; actives 0.74% (n = 340,000); AID 588413;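 active = inhibition above about 55%, limit read from the data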;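 note: 0% = DMSO-treated cells and 100% = wells with medium but no cells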
Mdm2-MdmX inh: disrupts the human Mdm2-MdmX interaction; SaOS-2 split-luciferase Mdm2/MdmX complementation, luminescence; AID 485346; O15151+Q00987; inhibition, % at 8 µM; actives 3% (n = 330,000);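 active = inhibition of at least 50% at 8 µM in the primary screen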
Target sequence (O15151 whole entry, looked up): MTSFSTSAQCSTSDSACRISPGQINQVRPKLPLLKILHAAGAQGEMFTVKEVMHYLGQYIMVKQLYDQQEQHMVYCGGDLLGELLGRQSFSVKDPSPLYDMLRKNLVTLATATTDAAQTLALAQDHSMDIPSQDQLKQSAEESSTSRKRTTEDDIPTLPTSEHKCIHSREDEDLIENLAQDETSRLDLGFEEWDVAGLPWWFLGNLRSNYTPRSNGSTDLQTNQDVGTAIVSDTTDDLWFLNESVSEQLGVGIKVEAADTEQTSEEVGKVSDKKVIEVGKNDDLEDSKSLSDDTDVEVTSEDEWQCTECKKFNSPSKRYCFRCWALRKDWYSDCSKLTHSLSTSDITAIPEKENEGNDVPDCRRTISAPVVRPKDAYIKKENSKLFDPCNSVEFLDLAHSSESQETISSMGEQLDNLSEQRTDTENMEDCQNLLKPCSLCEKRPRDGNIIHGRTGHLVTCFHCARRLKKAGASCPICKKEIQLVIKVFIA
Target sequence (Q00987 whole entry, looked up): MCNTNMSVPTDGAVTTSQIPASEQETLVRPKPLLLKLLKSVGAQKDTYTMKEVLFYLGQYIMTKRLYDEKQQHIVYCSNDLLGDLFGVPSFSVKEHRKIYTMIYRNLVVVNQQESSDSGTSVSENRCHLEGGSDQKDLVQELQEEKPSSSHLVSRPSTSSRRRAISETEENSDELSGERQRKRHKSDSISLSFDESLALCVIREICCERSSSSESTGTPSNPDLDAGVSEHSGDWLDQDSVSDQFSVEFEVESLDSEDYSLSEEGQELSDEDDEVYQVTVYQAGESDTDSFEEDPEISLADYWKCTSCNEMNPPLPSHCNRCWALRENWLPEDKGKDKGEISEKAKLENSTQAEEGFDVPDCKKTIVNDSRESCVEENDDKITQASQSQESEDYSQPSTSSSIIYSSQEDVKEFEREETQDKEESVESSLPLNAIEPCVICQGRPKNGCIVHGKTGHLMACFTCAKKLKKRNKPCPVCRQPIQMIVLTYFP
Jurkat NFkB inh: lowers PMA/ionomycin-induced NF-kB signal in Jurkat cells; actives 0.53% (n = 330,000); PMA/ionomycin-induced NF-kB luciferase reporter, luminescence; inhibition, % at 4 µM; in the data active = inhibition above about 50%
Mdm2-MdmX conf: human Mdm2/MdmX binding inhibition, confirmed. shares compounds with Mdm2-MdmX inh. AID 489028. luminescent assay. actives 55% (n = 10,000). inhibition, % at 8 µM; in the data active = inhibition above about 40%
FLuc counter: full-length luciferase inhibition in Mdm2/MdmX counter-screen; shares compounds with Mdm2-MdmX inh; AID 504607; inhibition, % at 8 µM; actives 77% (n = 6,200); SaOS-2 full-length luciferase counterscreen, luminescence;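 active = mean inhibition at 8 µM reaching about 37%, which flags the compound as non-specific, limit read from the data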;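 note: p53-null SaOS-2 cells with luciferase driven by a doxycycline-inducible promoter; compound on cells about two nights before reading with doxycycline added after day one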
Starred values were filed as active, the others as inactive; u = inconclusive; x = no result given. Hits are enriched below; roughly 4.5% of the tested compounds scored in any of these assays.

SMILES | 697 NFkB inh | aSyn UTR inh | CSC inhib | Gli-Sufu block | Mdm2-MdmX inh | Jurkat NFkB inh | Mdm2-MdmX conf | others
COc1ccc(-c2cn(-c3ccccc3)c(=S)[nH]2)cc1OC | -47 | -100 | -7 | -35 | 94* | -3 | -45
COc1ccc(OC)c(Nc2c3ccccc3nc3ccccc23)c1 | -67 | -26 | u | 30 | 73* | 31 | 65* | FLuc counter=60*
CC1Cc2ccccc2N1CC(=O)NC(c1ccccc1)c1ccccc1 (stereo not drawn) | -16 | 17 | -6 | -5 | 6 | -8 | x
CCOc1ccccc1C(=O)N[C@H](C(=O)OCC(=O)Nc1nnc(-c2ccccc2)o1)C(C)C | x | x | x | 3 | x | x | x
NC1(C#Cc2ccc3oc(=O)c(-n4cc(-c5ccsc5)nn4)cc3c2)CCCCC1 | 14 | x | 14 | 15 | 94* | 23 | 15
CCOc1ccc(-c2nnc(N3CCCCC3)c3ccccc23)cc1 | -18 | 10 | 23 | 22 | 62* | -11 | -2
CCOc1ccc2nc(NC3=NC(C)(C)C=C(C)N3)nc(C)c2c1 | 13 | 18 | 1 | 15 | 72* | -19 | 34
CCOC(=O)Cc1cnc(NC(=O)CSc2nc(C)c(CC)c(=O)[nH]2)s1 | 8 | -17 | 6 | -1 | -23 | -6 | x
CN1CCN(CCC=C2c3ccccc3Sc3ccc(S(=O)(=O)N(C)C)cc32)CC1 | -97 | x | -3 | 6 | 50* | -62 | 31
O=C(c1ccco1)N(Cc1ccc2c(c1)OCO2)Cc1cc2cc3c(cc2[nH]c1=O)OCO3 | 5 | 6 | -9 | -6 | 60* | -5 | 16
Cc1ccc(-c2nn(-c3ccccc3)cc2NC(=O)CCl)cc1 | -25 | -71 | 28 | 20 | 66* | -13 | 7
COc1ccc(C(=O)/C=C2/C(=O)Nc3ccccc32)cc1 | 8 | -99 | u | 4 | 43 | 16 | x
CCC1(CC)NC(=O)N(CC(=O)OCC(=O)c2ccccc2OC)C1=O | 19 | 0 | -9 | -4 | 30 | 13 | x
Cc1csc(NC(=O)COc2ccc3c(C)cc(=O)oc3c2)n1 | -1 | -62 | -4 | -2 | 67* | -27 | 10
C=CCn1c(SCc2csc(-c3ccc(Cl)cc3)n2)nnc1-c1ccccc1OC | -17 | -64 | 6 | 5 | -7 | -10 | x
CCOc1ccc(-c2cc(C(=O)NCCCn3ccnc3)c3cc(Br)ccc3n2)cc1 | -8 | u | 11 | -31 | 100* | 9 | 23
Cc1ccc(C2=NN(C(=O)CCl)C(c3ccco3)C2)o1 (stereo not drawn) | 8 | -22 | x | 5 | 100* | -1 | 99* | FLuc counter=58*
Cc1cc(C)c2c3c(sc2n1)C(c1cccc(F)c1)C(C#N)=C(N)O3 (stereo not drawn) | -10 | -76 | 28 | 0 | 79* | -12 | 27
COc1ccc(Nc2nc(Nc3ccc(OC)cc3)nc(SC3=NCCS3)n2)cc1 | 17 | 13 | -19 | -6 | 74* | -12 | -8
COc1ccc(-c2nc3ccccn3c2NC2CCCCC2)cc1SC1CCCCC1 | -42 | 11 | -29 | 12 | 70* | -13 | 28
CCOc1ccc(-c2n[nH]c(C)c2-c2ccccc2OC)c(O)c1 | -13 | -4 | -11 | 2 | 40 | 36 | x
Cc1nnc(C)c2c(C)n(Cc3ccc4c(c3)OCO4)c(C)c12 | -37 | -17 | -15 | 29 | -1 | -8 | x
Cc1ccc(C2CC(c3cccs3)=NN2C(=O)CCl)cc1 (stereo not drawn) | -61 | -33 | 29 | -7 | 100* | 47 | 96* | FLuc counter=53*
NC(=O)c1cc(Br)cc2c3c([nH]c12)CCCC3 | -27 | 1 | -9 | 17 | 20 | 4 | x
CC1=NN(c2ccccc2)C(=O)/C1=C/N(C)C | 15 | -9 | -10 | -7 | -32 | 1 | x
CCC(CO)Nc1ncnc2c1cnn2-c1ccc(OC)cc1 (stereo not drawn) | -124 | -75 | -10 | -108 | -25 | -91 | x
O=C(NNc1ccccc1Br)C(O)(c1cccc(C(F)(F)F)c1)c1cccc(C(F)(F)F)c1 | -52 | 24 | 12 | 12 | 94* | 2 | 78* | FLuc counter=87*
